High-throughput results: PubChem, National Center for Advancing Translational Sciences (NCATS)
LASV entry inh: blocks Lassa virus binding to or entry into cells | AID 540256 | Lassa virus pseudotype entry inhibition, cell reporter | Potency, µM (titrated, usually from 37.9 µM), without a hit: top-dose activity change, negative = inhibition, hits mostly inhibitors | hit rate 1.2% among 300,000; calls by dose curve; tested in HEK293 cells; also: potency is read from the fitted curve at half-maximal effect; % is scaled to controls: 0 for no effect and ±100 for the full control effect; nearly all actives have a fitted effect of over 50% in size
HCV inhibitor: blocks hepatitis C virus | Huh7.5.1 HCVcc-Cre infection, luciferase reporter, 44 h | Potency, µM (series often up to 41.8 µM), for the others: top-dose activity change, negative = inhibition, actives largely listed as inhibitors | hit rate 3.4% among 340,000 | AID 651820; active = well fitted inhibition curve with a large enough effect; inconclusive = small, poorly fitted or top-dose-only effect, or another doubt; inactive = no such curve, though single readings can be large or run the other way; also: potency is read from the fitted curve at half-maximal effect; % is scaled to controls: 0 for no effect and ±100 for the full control effect
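Compounds are dispensed onto cells plated 4 h earlier at 1,000 per well, with HCVcc-Cre virus (about 0.5 moi) added next. Following 44 h of culture, luminescent signal is measured for 15 sec after 15 min with substrate at room temperature.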
FMDV inh: antivirals against foot and mouth disease virus | Potency, µM (doses to about 57.9 µM), without a hit: at the highest dose activity change, negative = inhibition, hits mostly inhibitors | AID 1159524 | hit rate 1.2% among 410,000 | FMDV antiviral cell-based qHTS; calls by dose curve; tested in HEK293T cells; also: read-out not given here; potency is read from the fitted curve at half-maximal effect; % is scaled to controls: 0 for no effect and ±100 for the full control effect; nearly all actives have a fitted effect of over 45% in size
Shiga inhibitor: blocks Shiga toxin action in Vero cells; Vero cells, Shiga toxin protein synthesis inhibition reporter; inhibition, % at 38.7 µM; hit rate 9.2% among 290,000; in the data active = inhibition mostly above about 28%, no sharp cut-off; inactive = mostly below about 43%; also: 0% is about no effect
CHX counter: counter-screen hit for Shiga toxin inhibitors, cycloheximide; cell reporter, cycloheximide protein synthesis inhibition counterscreen; max response, %; hit rate 12% among 300,000; AID 2314; in the data active = max response mostly above about 13%, no sharp cut-off; inactive = mostly below about 14%; also: read at 38.3 µM for the half of the compounds with a filed dose; 0% is about no effect
MARV entry inh: inhibitors of Marburg virus binding or cell entry. Marburg virus pseudotyped entry inhibition, cell reporter. Potency, µM (series often up to 37.8 µM), for inactives: at the highest dose activity change, negative = inhibition, most hits filed as inhibitors. hit rate 1.8% among 300,000; calls by dose curve; tested in HEK293 cells; also: potency is read from the fitted curve at half-maximal effect; % is scaled to controls: 0 for no effect and ±100 for the full control effect
* = called active by the depositor; u = inconclusive; x = no result given; ! = a repeat was not active; [ ] = dose if it differs, or a comment. An excerpt weighted towards active compounds, which were near 13% of everything screened.

SMILES	LASV entry inh	HCV inhibitor	FMDV inh	Shiga inhibitor	CHX counter	MARV entry inh
O=C1/C(=C/c2ccco2)CCc2ccccc21	u	-7%	-39%	61*	77*	u
O=C(NC1CCc2ccccc21)C1CCN(S(=O)(=O)c2ccc(Cl)cc2)CC1 (configuration not stated)	-23%	3%	-16%	-6	-3	27%
C/C(=N\Nc1cccc([N+](=O)[O-])c1)c1cc(F)ccc1O	x	10µM*	21%	109*	47*	x
CCCN(Cc1nc(-c2ccc(Cl)cc2)no1)CC1CCCO1 (configuration not stated)	20%	-4%	-5%	-7	-2	0%[46.1 µM]
CC(=O)c1ccc(N2CCN(C(=O)c3cc4c(s3)CCCC4)CC2)cc1	-18%[46.1 µM]	u	4%	71*	18*	u
COc1cccc(-c2cc(C(=O)NCCCn3ccnc3)no2)c1	9%	6%	37%	103*	23*	u
Cc1nc2ccc(NC(=O)N3CCSCC3)cc2s1	9%	4%	49%	76	18*	-11%[46.1 µM]
Cn1cc(/C=N/NC(=O)c2cccc([N+](=O)[O-])c2)c2ccccc21	5%	10µM*	1%	-9	-2	31%
COc1ccc(CNC(=O)C2=C(C)C(=O)OC23CCCCC3)cc1	-5%[46.1 µM]	x	3%	x	x	x
CCOC(=O)c1c(NC(C)=O)sc2c1CCC(C=NCCCN(CC)CC)=C2Sc1ccccc1	u	7.9µM*	u	x	x	u
CNCCC=C1c2ccccc2CCc2ccccc21	21µM*	2%[8.37 µM]	u	-3	-3	7.1µM*
CCSc1nnc(NC(=O)CSc2nccn2-c2cccc(C)c2C)s1	-10%	2%	-25%	6	15	3%
CCOc1ccc(OCC(=O)NCCS(=O)(=O)N2CCN(c3ccc(OC)cc3)CC2)cc1	7%[46.1 µM]	x	36%	x	x	x
CC(C(=O)N1CCCC1)N1CCN(S(=O)(=O)c2ccc(OC(F)(F)F)cc2)CC1 (configuration not stated)	-11%	9%	-19%	x	x	-4%
Cc1ccc(-c2nn3c(C)nnc3s2)cc1N	15%	-5%	60%	48	16*	u
CC1CCN(C(=O)c2cc3ccccc3o2)CC1	-3%	-8%	55%	76*	56*	9%
Cc1ccc(C2(C)NC(=O)N(CC(=O)Nc3nc(-c4ccccn4)cs3)C2=O)cc1 (configuration not stated)	u	6.3µM*	-20%	x	x	-29%
CCOc1ccc(NS(=O)(=O)c2cc(C(=O)N3CCC3)ccc2Cl)cc1	4%	24%	-2%	x	x	-10%
COCCCNCCCCOc1ccc(Br)cc1Cl	u	10µM*	-23%	-7	-5	u
CC(=O)c1sc(NC(=O)c2ccc(C(C)(C)C)cc2)nc1C	u	-15%	u	158*	67*	u
O=C(O)c1ccc(/C=C/C(=O)c2ccc3c(c2)OCCCO3)cc1	u	1%	10µM*	92*	105*	u
Cn1c(N=Nc2ccc(N3CCOCC3)cc2)[n+](C)c2ccccc21	-8%	-17%	17%	94*	48*	3%
COCCCNC(=O)CCn1c(=O)c2ccccc2n(CC(=O)Nc2cc(Cl)ccc2C)c1=O	4%	7%	-22%	-4	-5	14%[46.1 µM]
O=C(NN=C(Cc1ccccc1)Cc1ccccc1)c1ccncc1	x	19%	-9%	21	8.0*	x
O=C(COc1ccccc1)NCc1ccc2c(c1)CCN2C(=O)c1ccccc1	-22%[46.1 µM]	x	-1%	x	x	x
SMILES	LASV entry inh	HCV inhibitor	FMDV inh	Shiga inhibitor	CHX counter	MARV entry inh
CCOc1ccc(OCCCC(=O)NC2=NCCS2)cc1	u	-11%	33%	-19	-7	6%
O=C(Nc1cnccn1)c1csc2ccccc12	u	8%	54%	111*	27*	13%
COC(=O)COc1cc(=O)oc2ccc(NS(=O)(=O)c3ccccc3)cc12	x	13%	19%	-1	-1	x
Cn1ncc2c(NCc3ccc(F)cc3)ncnc21	9%[46.1 µM]	x	-9%	x	x	x
O=C(CSc1nc(-c2cccs2)cc(C(F)(F)F)n1)NCc1ccccc1	2%	4µM*	-13%	-6	-2	-28%
Cc1ccccc1NC(=O)c1cnc2ccccn2c1=O	u	-13%	-12%	86*	79*	u
COC(=O)CCc1n[nH]c(=O)[nH]c1=O	x	2%	-14%	-12	-3	-3%
CC(=Nc1ccccc1)C1=C(O)CSC1=O	3%	22%	68%	49	32*	7%
CC(C)=CC(=O)OCC(=O)Nc1cc(C)cc(C)c1	-1%	-22%	-9%	8	11	-6%[46.1 µM]
Cc1ccc(-n2c(C)nc3cc(Cl)ccc3c2=O)nc1	-2%[46.1 µM]	2%	17%	63*	28*	-2%[46.1 µM]
FC(F)(F)c1ccccc1N/N=C/c1cccnc1	u	-4%	0%	27	22	-13%[46.1 µM]
CC1CCCN(C(=O)CSc2cnc3ccccc3n2)C1 (configuration not stated)	-26%	-14%	38%	111*	58*	11%
COC(=O)c1ccc(C2OCC(C)(C)CO2)cc1	-1%	7%	60%	150*	49*	u
Oc1ccccc1N=Cc1c(O)ccc2oc3c(c12)CCCC3	x	u	-14%	10	8	x
CC(=O)Nc1nc2ccc(Br)cc2s1	-26%	u	14%	40	21*	u
Cc1ccc(C(=O)CSc2cc(C)[nH]c(=O)n2)cc1	x	17%	48%	84*	37*	x
CCc1ccc(CNC(=O)c2ccc3c(Cl)c4c(nc3c2)CCCC4)cc1	u	x	13%	x	x	6%[46.1 µM]
COc1ccc(-n2c(C)c(C)c3c(NCCCN(C)C)ncnc32)cc1	12%[46.1 µM]	-13%	-14%	-14	-4	u
CCc1cccc(NC(=O)c2ccc3c(=O)n4c(nc3c2)CCCCC4)c1	x	13µM*	-29%	76*	38*	x
COc1ccccc1-c1cc(C(=O)Nc2cc(OC)c(OC)c(OC)c2)no1	u	x	0%	x	x	u
COc1ccc(CCNC(=O)COC(=O)C2CC2C)cc1OC (configuration not stated)	x	7%	-7%	x	x	x
CCc1c(C)nc2cc(-c3ccc(OC)c(OC)c3)nn2c1N1CCCC1	u	1.8µM*	x	-10	-1	u
